{
  "source": "the supplement of paper PMC6555819",
  "data": [
    {"system": "PPARg:RXRa DBDmut IVT, anti-RXR (DBD mutation: RXRa K156A/R161A, NR concentration 270 nM, RXRa partner concentration 90 nM)", "experiment": "PBM binding z-score (relative to random genomic background probes); higher = stronger binding; sequences stand for … in GC…GCGATTGACAGCGTAGAATGAAGG", "how_it_was_run": "(§1)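 Probes were double-stranded and carried 34-nt variable regions with direct-repeat seeds, single-nucleotide variants, half-site ablations and random human genomic background sequences, printed on custom Agilent 4×180K protein-binding microarrays. Arrays were incubated 1 h with ligand-free nuclear receptor dimers in PBS pH 7.4, 2% milk, 0.02% Triton X-100, 1 mM DTT, 0.2 mg/mL BSA and 0.4 mg/ml salmon testes DNA. Antibodies against each partner (one per run) detected binding, and scanned fluorescence was regression-normalized. Binding z-scores use the random background probes as reference.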", "values": [
      {"sequence": "CGAACTAGGTCAAGGACAGTGAGTCTCCGCACGC", "PBM binding z-score": 8.24},
      {"sequence": "TCATATAGGTAAATGCTAGGTGACAGTCCGATCT", "PBM binding z-score": 4.18},
      {"sequence": "ATATGTAGGTTATCGTGTCATTCAGTTTGCGCAT", "PBM binding z-score": 7.74},
      {"sequence": "GCTTACGGGTCAAAGGTTATATCATGAATAGAAT", "PBM binding z-score": 4.73},
      {"sequence": "TCTTGTAGACCAACAGGAGGTTAAGAAAGATCGA", "PBM binding z-score": 1.42},
      {"sequence": "TCTGCTAGGTCAACGCTGGTCAGCTAATCTGCTA", "PBM binding z-score": 4.5},
      {"sequence": "ATCTCTAGGTTACAAGTTCAGTGAAAGAGAGGAC", "PBM binding z-score": 4.27},
      {"sequence": "CCTGCTGGGTCAATGGTCAGCTAAAGCAGCTCGC", "PBM binding z-score": 2.51},
      {"sequence": "TCATATAGGTAAGCAGGTGAAAGTCCGTAAGTTA", "PBM binding z-score": 4.03},
      {"sequence": "CCTACTGGGCCAAAAAGGTCTTTGATGCCGATAA", "PBM binding z-score": 3.45},
      {"sequence": "CGAACTAGGTCAAGGTCAAAGTCGGTTTGTGCCA", "PBM binding z-score": 8.45},
      {"sequence": "GTACCAAAGTGAATAGGTCGTTGATGAGTAGGCG", "PBM binding z-score": -0.402},
      {"sequence": "GGAACGAGGGCAAGTTCATAGCAGAGTTTGATGG", "PBM binding z-score": 4.12},
      {"sequence": "ACTTACGGGGCAACGAGGTTATAGCACGCGTATA", "PBM binding z-score": 2.66},
      {"sequence": "GCTTACGGGGCAAAGGTTATAGCATGAATAGAAT", "PBM binding z-score": 3.33},
      {"sequence": "ATCTCTAGGTAAGACTGAGTTCAGTGAAGAACGC", "PBM binding z-score": 1.52},
      {"sequence": "ATCGAAAGGTCCTGAGGTGAGTATACAGAAAGGC", "PBM binding z-score": -0.172},
      {"sequence": "TCGAGTAGGTTACCAATGGGGCATTGAGCTTTCT", "PBM binding z-score": 3.4},
      {"sequence": "CCTACTGGGCCACGAAAGGTCATTGATTCAGTGA", "PBM binding z-score": 5.99},
      {"sequence": "CAAACTAGGTCACGAAAGGACAAAGTCGAATGAC", "PBM binding z-score": 8.65},
      {"sequence": "AGAATGAGGTAATTAAGATCAGGGAATTGCGGTC", "PBM binding z-score": 2.2},
      {"sequence": "ACTAGCTGGTCAGCTGAGGTCACACACAATTCGG", "PBM binding z-score": 0.832},
      {"sequence": "ACTATTAGTGGAGACGAGGGCAACCGATAGGTTG", "PBM binding z-score": -0.144},
      {"sequence": "CAGACTAGGTCAAGGTCAAAGTCGGTTTGTGCCA", "PBM binding z-score": 7.69},
      {"sequence": "TTTTGTAGATCAATAGAGGTTAAGAAAGTGCGCT", "PBM binding z-score": 1.22},
      {"sequence": "CCTAGTTGGTTAGGAGGTCACACACCGGATATGA", "PBM binding z-score": 1.46},
      {"sequence": "CTGACTGGGGCAAGGTTACCATAACGCACAGCCA", "PBM binding z-score": 4.8},
      {"sequence": "GGAACGAGGGCAAAGTCGATAGCATCTGTCGACG", "PBM binding z-score": 3.57},
      {"sequence": "TCATATATGTAATACAGGTGAAAGTCGGCATCTA", "PBM binding z-score": 2.42},
      {"sequence": "CAAACTAGGTCAAAGGTGAAAGTCGAGCCAACCA", "PBM binding z-score": 8.83},
      {"sequence": "CAAACTAGGTCAAGAGGTCTAAGTCCGCTTCCCG", "PBM binding z-score": 7.99},
      {"sequence": "TTACCAAGGTGAAAGGTCGTTGTTGCACGCCTTG", "PBM binding z-score": 2.71},
      {"sequence": "CCGAGTTGGTTATGGGGCATTCAGGCAACGGTGA", "PBM binding z-score": 0.136},
      {"sequence": "CACCCTAGGTCAGGGCCAGTATAGGAGGAACGTT", "PBM binding z-score": 0.709},
      {"sequence": "AGAATGAGGTTATTAAGATCGGGGAATTGCGGTC", "PBM binding z-score": 2.65},
      {"sequence": "TGAATGATGTTAAAGATCAGGGAACGTGGCGTCG", "PBM binding z-score": -0.672},
      {"sequence": "CAGCCTAGGTCAGGGCCAGTACAGGAGGAACGTT", "PBM binding z-score": 1.35},
      {"sequence": "TGAATGAGTTTATAAGATCAGGGAACGTTGCAAA", "PBM binding z-score": -0.937},
      {"sequence": "ATACCAAGGTAATCGTGAGGTCGTTGATACTAAC", "PBM binding z-score": 0.339}
    ]},
    {"system": "PPARg:RXRa IVT, anti-PPARg (NR concentration 270 nM, RXRa partner concentration 90 nM)", "experiment": "PBM binding z-score (relative to random genomic background probes); higher = stronger binding; sequences stand for … in GC…GCGATTGACAGCGTAGAATGAAGG", "how_it_was_run": "as §1", "values": [
      {"sequence": "CGAACTAGGTCAAGGACAGTGAGTCTCCGCACGC", "PBM binding z-score": 8.49},
      {"sequence": "TCATATAGGTAAATGCTAGGTGACAGTCCGATCT", "PBM binding z-score": 3.05},
      {"sequence": "ATATGTAGGTTATCGTGTCATTCAGTTTGCGCAT", "PBM binding z-score": 7.44},
      {"sequence": "GCTTACGGGTCAAAGGTTATATCATGAATAGAAT", "PBM binding z-score": 5.93},
      {"sequence": "TCTTGTAGACCAACAGGAGGTTAAGAAAGATCGA", "PBM binding z-score": 0.757},
      {"sequence": "TCTGCTAGGTCAACGCTGGTCAGCTAATCTGCTA", "PBM binding z-score": 4.5},
      {"sequence": "ATCTCTAGGTTACAAGTTCAGTGAAAGAGAGGAC", "PBM binding z-score": 4.41},
      {"sequence": "CCTGCTGGGTCAATGGTCAGCTAAAGCAGCTCGC", "PBM binding z-score": 3.15},
      {"sequence": "TCATATAGGTAAGCAGGTGAAAGTCCGTAAGTTA", "PBM binding z-score": 3.94},
      {"sequence": "CCTACTGGGCCAAAAAGGTCTTTGATGCCGATAA", "PBM binding z-score": 2.65},
      {"sequence": "CGAACTAGGTCAAGGTCAAAGTCGGTTTGTGCCA", "PBM binding z-score": 8.59},
      {"sequence": "GTACCAAAGTGAATAGGTCGTTGATGAGTAGGCG", "PBM binding z-score": -0.0847},
      {"sequence": "GGAACGAGGGCAAGTTCATAGCAGAGTTTGATGG", "PBM binding z-score": 3.14},
      {"sequence": "ACTTACGGGGCAACGAGGTTATAGCACGCGTATA", "PBM binding z-score": 2.16},
      {"sequence": "GCTTACGGGGCAAAGGTTATAGCATGAATAGAAT", "PBM binding z-score": 4.27},
      {"sequence": "ATCTCTAGGTAAGACTGAGTTCAGTGAAGAACGC", "PBM binding z-score": 1.3},
      {"sequence": "ATCGAAAGGTCCTGAGGTGAGTATACAGAAAGGC", "PBM binding z-score": 0.777},
      {"sequence": "TCGAGTAGGTTACCAATGGGGCATTGAGCTTTCT", "PBM binding z-score": 2.69},
      {"sequence": "CCTACTGGGCCACGAAAGGTCATTGATTCAGTGA", "PBM binding z-score": 5.95},
      {"sequence": "CAAACTAGGTCACGAAAGGACAAAGTCGAATGAC", "PBM binding z-score": 9.28},
      {"sequence": "AGAATGAGGTAATTAAGATCAGGGAATTGCGGTC", "PBM binding z-score": 1.37},
      {"sequence": "ACTAGCTGGTCAGCTGAGGTCACACACAATTCGG", "PBM binding z-score": 1.83},
      {"sequence": "ACTATTAGTGGAGACGAGGGCAACCGATAGGTTG", "PBM binding z-score": 0.852},
      {"sequence": "CAGACTAGGTCAAGGTCAAAGTCGGTTTGTGCCA", "PBM binding z-score": 7.9},
      {"sequence": "TTTTGTAGATCAATAGAGGTTAAGAAAGTGCGCT", "PBM binding z-score": 1.99},
      {"sequence": "CCTAGTTGGTTAGGAGGTCACACACCGGATATGA", "PBM binding z-score": 3.63},
      {"sequence": "CTGACTGGGGCAAGGTTACCATAACGCACAGCCA", "PBM binding z-score": 5.05},
      {"sequence": "GGAACGAGGGCAAAGTCGATAGCATCTGTCGACG", "PBM binding z-score": 3.11},
      {"sequence": "TCATATATGTAATACAGGTGAAAGTCGGCATCTA", "PBM binding z-score": 2.27},
      {"sequence": "CAAACTAGGTCAAAGGTGAAAGTCGAGCCAACCA", "PBM binding z-score": 8.9},
      {"sequence": "CAAACTAGGTCAAGAGGTCTAAGTCCGCTTCCCG", "PBM binding z-score": 8.45},
      {"sequence": "TTACCAAGGTGAAAGGTCGTTGTTGCACGCCTTG", "PBM binding z-score": 4.85},
      {"sequence": "CCGAGTTGGTTATGGGGCATTCAGGCAACGGTGA", "PBM binding z-score": 0.993},
      {"sequence": "CACCCTAGGTCAGGGCCAGTATAGGAGGAACGTT", "PBM binding z-score": 1.64},
      {"sequence": "AGAATGAGGTTATTAAGATCGGGGAATTGCGGTC", "PBM binding z-score": 2.39},
      {"sequence": "TGAATGATGTTAAAGATCAGGGAACGTGGCGTCG", "PBM binding z-score": 0.00051},
      {"sequence": "CAGCCTAGGTCAGGGCCAGTACAGGAGGAACGTT", "PBM binding z-score": 1.58},
      {"sequence": "TGAATGAGTTTATAAGATCAGGGAACGTTGCAAA", "PBM binding z-score": -0.179},
      {"sequence": "ATACCAAGGTAATCGTGAGGTCGTTGATACTAAC", "PBM binding z-score": 0.661}
    ]}
  ]
}
